Data as given in ChEMBL document CHEMBL3433997, “St. Jude Leishmania screening dataset” (2016).

Legend:
Assay type in all cases: functional
[1] = molecular target: Solute carrier family 2, facilitated glucose transporter member 1 (Homo sapiens) (UniProt P11166); experiment: ST_JUDE_LEISH: Cytotoxicity at 2uM final concentration against transgenic Leishmania Mexicana promastigotes LmGLUT1 that are glucose transport deficient and complemented with the human glucose transporter GLUT1. Activity is measured by DNA content using SYBR green in vitro
Chain of Solute carrier family 2, facilitated glucose transporter member 1 (Homo sapiens) (P11166 whole entry): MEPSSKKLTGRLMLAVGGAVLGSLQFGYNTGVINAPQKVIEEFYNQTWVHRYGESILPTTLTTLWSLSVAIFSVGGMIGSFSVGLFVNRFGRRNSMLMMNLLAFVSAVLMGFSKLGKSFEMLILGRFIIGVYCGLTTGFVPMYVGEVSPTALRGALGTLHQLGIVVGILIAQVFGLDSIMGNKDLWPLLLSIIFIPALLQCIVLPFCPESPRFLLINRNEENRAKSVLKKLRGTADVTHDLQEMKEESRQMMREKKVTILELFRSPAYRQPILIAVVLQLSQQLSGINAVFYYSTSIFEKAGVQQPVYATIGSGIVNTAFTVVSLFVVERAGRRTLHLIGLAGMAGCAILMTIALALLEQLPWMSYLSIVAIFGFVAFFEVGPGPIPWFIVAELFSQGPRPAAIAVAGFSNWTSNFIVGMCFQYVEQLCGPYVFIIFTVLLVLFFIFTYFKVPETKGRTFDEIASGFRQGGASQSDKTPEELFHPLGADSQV

[2] = molecular target: Hexose transporter 1 (Plasmodium falciparum) (UniProt O97467); experiment: ST_JUDE_LEISH: Cytotoxicity at 2uM final concentration against transgenic Leishmania Mexicana promastigotes LmPfHT that are glucose transport deficient and complemented with the Plasmodium falciparum hexose transporter. Activity is measured by DNA content using SYBR green in vitro
[3] = molecular target: Glucose transporter (Leishmania mexicana) (UniProt O61059); experiment: ST_JUDE_LEISH: Cytotoxicity at 2uM final concentration against transgenic Leishmania Mexicana promastigotes LmGT2 that are glucose transport deficient and complemented with the L. Mexicana glucose transporter 2. Activity is measured by DNA content using SYBR green in vitro

Row | SMILES | inhibition [1] [%] | inhibition [2] [%] | inhibition [3] [%]
1 | CCN(CC)CCN(Cc1ccc(-c2ccc(C(F)(F)F)cc2)cc1)C(=O)Cn1cc(Cc2cnn(C)c2)c(=O)nc1/C=C/c1ccc(F)cc1 | 1.22 | 1.54 | 2.56
2 | COc1ccc2c(=NN=Cc3ccc(OC)c4ccccc34)cc(C)[nH]c2c1 | 0.09 | 1.71 | 1.11
3 | O=C(/C=C/c1ccc(Cl)c(Cl)c1)N1CCC(CCN2CCC(c3c[nH]c4ccccc34)CC2)CC1 | -0.41 | 0.94 | 0.41
4 | COc1cc2nc(SCC(C)C)n(CCCn3ccnc3)c(=N)c2cc1OC | 3.51 | 6.49 | 3.6
5 | CCOc1ccc(Nc2cc(C)nc(Nc3ccc(OCC)cc3)n2)cc1 | 0.78 | 2.01 | 1.02
6 | CC(C)c1ccc(NC(=O)c2ccc(C(=O)NC3CCN(Cc4ccccc4)CC3)cc2)cc1 | 1.09 | 2.91 | -1.3
7 | CCOc1ccc2c(=NN=Cc3c4ccccc4cc4ccccc34)cc(C)[nH]c2c1 | 2.42 | 1.13 | 3.35
8 | CC(C)(C)OC(=O)N(Cc1cc(-n2nnnc2C(F)(F)F)ccc1O)[C@H]1CCCN(C(=O)OC(C)(C)C)[C@H]1c1ccccc1 | -0.38 | -2.92 | -3.2
9 | OC1CCN(c2cc(-c3ccccn3)nc(-c3ccccn3)n2)CC1 | -1.43 | 2.02 | -4.46
10 | CNCCNCc1ccc(-c2ccc(-c3nc4cc(C(F)(F)F)ccc4[nH]3)s2)cc1 | 2.21 | 0.84 | 0.73
11 | CN(C)CCOc1cc(NC(=O)Nc2ccc(-c3ccccc3)cc2)ccc1I | 12.5 | 12.7 | 12.6
12 | CC(C)n1c(C(C)(C)C)cc2c3c(N)nc(N)nc3ccc21 | 52.7 | 62.4 | 44.4
13 | CN1CCCC1CCNCc1cccc(-c2cnc(N3CCCC(C)(C)C3)nc2)c1 (centres undefined) | 108 | 103 | 104
14 | Cc1cccc2nc(-c3ccc(-c4ccc(CN5CCC(C(N)=O)CC5)cc4)s3)[nH]c12 | 10.9 | 9.37 | 8.95
15 | O=C(C=Cc1ccc(Cl)c(Cl)c1)NCCCCCN1CCC(CCNC(=O)c2sc3ccccc3c2Cl)CC1 | 11.5 | 9.43 | 8.75
16 | CCCCCCCN(CCCCCCC)CCNc1cc(C)nc2ccccc12 | 6.37 | 5.18 | 4.49
17 | CC(C)C[C@H](NC(=O)c1ccc(OCCN2CCOCC2)cc1)C(=O)N[C@H](/C=N/N1CCNC1=O)CCc1ccccc1 | 6.57 | 6.05 | 4.07

Row | SMILES | inhibition [1] [%] | inhibition [2] [%] | inhibition [3] [%]
18 | NCC1CCCN1Cc1cccc(-c2ccc(-c3nc4ccccc4[nH]3)s2)c1 (centres undefined) | 9.15 | 8.03 | 7.51
19 | FC(F)(F)c1cccc2c(NN=Cc3ccccc3)ccnc12 | 2.7 | 2.21 | 1.42
20 | CCNC[C@H]1CCCN1CCOc1ccc(-n2cnc3cc(-c4ccc(Cl)cc4)sc3c2=O)cc1OC | -0.44 | -1.99 | -2.28
21 | CCCNC(=O)c1cncc(-c2ccc(CNC3Cc4ccccc4C3)cc2)c1 | 0 | 0.51 | -1.1
22 | Cn1nc(C(F)(F)F)c(-c2ccc(F)cc2)c1NC(=O)Nc1ccc(F)cc1F | 2.96 | 2.65 | 2.29
23 | COc1cc2nc(NCc3cccc(CNC(=O)c4ccc(-c5ccc(C(C)=O)cc5)cc4)c3)nc(N)c2cc1OC | 0.91 | -0.03 | 0.66
24 | c1ccc(-c2cccc(-c3ccccn3)n2)nc1 | 3.92 | 2.46 | 2.49
25 | Cc1cc(-c2cnc(N)c(-c3ccc(N4CCN(C)CC4)cc3)c2)cc(C)c1O | 3.43 | 0.67 | 2.45
26 | Nc1nnc(-c2ccc(Cl)c(Br)c2)c(N)n1 | -0.74 | 1.8 | 4.94
27 | O=C(/C=C/c1ccc([N+](=O)[O-])cc1)N1CCC(CCN2CCC(c3c[nH]c4ccccc34)CC2)CC1 | 2.33 | 3.09 | 2.47
28 | COC(=O)c1ccc(NC(=O)c2ccc(CCN3CCC(c4nc(COCC(F)(F)F)c(-c5ccc(F)cc5)o4)CC3)cc2)cc1 | 3.21 | 3.11 | 2.38
29 | COc1cc2c(cc1OC)-c1cc(=Nc3c(C)cc(C)cc3C)n(C)c(=O)n1CC2 | 0.22 | 2.72 | 0.49
30 | COc1ccc(CN2CCN(C(=O)c3cccs3)CC2)c(O)c1 | 10.5 | 11.1 | 8.97
31 | CCCCCCNC(=O)C1Cc2c([nH]c3cc(Cl)ccc23)C2(CCN(Cc3ccccc3)CC2)N1 (centres undefined) | 7.27 | 5.97 | 5.18
32 | Cc1ccc(Cn2c(N3CCC(C(=O)NCc4ccccn4)CC3)nc3ccccc32)cc1 | 4.09 | 4.68 | 7.97
33 | O=C(Nc1ccc(S(=O)(=O)N2CCOCC2)cc1)c1cc(-c2cc(Cl)ccc2O)n[nH]1 | 0.98 | 0.88 | 0.85
